A selection: hits, their analogues and other compounds. The true share with any hit is near 7.3%.
SMN2 splice up: SMN2 splice variant enhancement; AID 1458; HEK293 SMN2-luciferase splicing reporter, luminescence, 30-36 h; 210,000 compounds, 2.8% hits; Potency, µM (doses to about 46.1 µM), for the others: at the top dose activity change, positive = activation, hits mostly activators; further: % of control where 0% means no effect; nearly all actives have a fitted effect of over 55% in size
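qHTS luciferase splicing reporter: luminescence rises when SMN2 exon 7 is included in transfected HEK293 cells. Compound exposure lasted 30-36 h at 37C, with 4.5 mM final sodium butyrate as control, followed by a ONE-Glo read.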
NPC1 promoter act: activators of NPC1 promoter. 320,000 compounds, 2.4% hits. AID 485313. Potency, µM (highest dose often 9.22 µM), inactives show top-dose activation, most hits filed as activators. Huh7 NPC1 promoter luciferase reporter, 24 h; further: % of control where 0% means no effect; nearly all actives have a fitted effect of over 60% in size
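Quantitative HTS used a cell-based reporter: Huh7 cells stably bearing the NPC1 promoter upstream of luciferase were treated with compounds for 24 h, and promoter activation was read as luminescence.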
p53 reactivation: mutant p53 re-activation in reporter cells. 320,000 compounds, 0.063% hits. H1299 p53-A138V BP100-luciferase reporter, luminescence, 24 h. Potency, µM (top dose mostly 92.2 µM), for inactives: at the highest dose activity change, positive = activation, actives largely listed as activators. AID 504706; further: % of control where 0% means no effect; nearly all actives have a fitted effect of over 45% in size
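p53-null H1299 cells stably carrying temperature-sensitive p53-A138V and a BP100-luciferase reporter were pinned with compounds (4-point, 1:5 series) and held 24 hrs at 37 deg C. Luminescence was read 10 min after detection reagent.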
Rab9 promoter act: activates the Rab9 promoter. 320,000 compounds, 2.8% hits. Huh7 Rab9 promoter-luciferase reporter, luminescence, 24 h. AID 485297. Potency, µM (series often up to 9.22 µM), inactives show at the highest dose activation, negative = inhibition, actives largely listed as activators; further: % of control where 0% means no effect; nearly all actives have a fitted effect of over 60% in size
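Steps: seed 1500 Huh7 Rab9-luc cells per well, rest 2 h at 37 °C; add compound in DMSO; incubate 24 h; add luciferase reagent, 10 min ambient; read luminescence.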
ELG1 genotox: inducers of genotoxicity in HEK293T ELG1-luciferase cells | HEK293T ELG1-luciferase reporter, luminescence, 16 h | Potency, µM (titrated, usually from 46 µM), without a hit: at the top dose activity change, positive = activation, actives largely listed as activators | AID 504466 | 330,000 compounds, 1.3% hits; further: % of control where 0% means no effect; nearly all actives have a fitted effect of over 60% in size
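After overnight (16 hr) compound treatment at 37 °C, ELG1-luciferase HEK293T cells were lysed with ONE-Glo; luminescence quantified 30 min later at room temperature.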
FLuc counter: firefly luciferase modulation, counter-screen for miR-21 project; P08659; purified FLuc, Km substrates, luminescence inhibition; Potency, µM (titrated, usually from 57.5 µM), without a hit: top-dose activity change, negative = inhibition, most hits filed as inhibitors; 360,000 compounds, 6.9% hits;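 further: plate controls were vehicle for no effect and reference inhibitor for full effect; nearly all actives have a fitted effect of over 55% in size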
Target sequence (P08659 whole entry, looked up): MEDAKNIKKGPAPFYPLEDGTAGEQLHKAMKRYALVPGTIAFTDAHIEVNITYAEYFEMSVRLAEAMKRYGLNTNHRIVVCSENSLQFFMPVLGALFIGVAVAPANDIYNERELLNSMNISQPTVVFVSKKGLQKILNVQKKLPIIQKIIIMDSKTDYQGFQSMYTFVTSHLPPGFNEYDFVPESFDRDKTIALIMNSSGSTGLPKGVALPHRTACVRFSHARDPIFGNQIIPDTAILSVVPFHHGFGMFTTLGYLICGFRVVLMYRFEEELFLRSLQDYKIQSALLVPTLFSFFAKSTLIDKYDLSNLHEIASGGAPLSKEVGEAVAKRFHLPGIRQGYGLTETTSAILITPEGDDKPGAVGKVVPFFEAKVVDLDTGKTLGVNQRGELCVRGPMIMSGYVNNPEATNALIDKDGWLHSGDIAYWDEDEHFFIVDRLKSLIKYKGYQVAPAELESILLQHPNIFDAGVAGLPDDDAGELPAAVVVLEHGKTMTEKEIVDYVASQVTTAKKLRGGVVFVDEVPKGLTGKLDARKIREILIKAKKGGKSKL
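Biochemical qHTS of compounds, final roughly 60 µM downward over six points, against 10 nM purified firefly luciferase using Km concentrations of substrates (10 uM D-luciferin, 10 uM ATP) in Tris acetate pH 7.5 buffer; luminescence output.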
* hit, by the source's call; ? = inconclusive; nt = no result shown; [ ] = remark or other dose. The call rests on the fitted dose curve; in most records, active means well fitted curve in the direction sought with a large enough effect; inconclusive means small, poorly fitted or top-dose-only effect, or another doubt; inactive means no such curve, though single readings can be large; an effect the other way counts as inactive or inconclusive. Potency means the concentration at half of the fitted maximal effect.

SMILES | SMN2 splice up | NPC1 promoter act | p53 reactivation | Rab9 promoter act | ELG1 genotox | FLuc counter
O=C(COC(=O)c1ccccc1Br)Nc1cccnc1Cl | nt | nt | 4% | nt | 4% | nt
COc1ccc(CNC(=O)CN2N=C(c3ccccc3)CCC2=O)c(OC)c1 | nt | nt | nt | nt | nt | 2%
COc1ccccc1NC(=O)C1=C(C)Nc2ncnn2C1c1cccn1C (stereo unspecified) | nt | nt | nt | nt | nt | -1%
Cc1ccccc1C(=O)NC(CC(C)C)C(=O)OCc1cc(=O)n2cc(Br)ccc2n1 (stereo unspecified) | 11µM* | 4µM* | ? | ? | ? | 13µM*
CCc1cc2c(=O)c(-c3cscn3)coc2cc1O | 21% | 26% | ? | 26% | 13µM* | ?
COc1ccc(OC)c(N=c2oc3cc(O)ccc3cc2C(N)=O)c1 | -27% | -1% | ? | 16% | -1% | 21µM*
COc1ccc(NC(=O)C2CCN(S(=O)(=O)c3c(C)nn(C)c3C)CC2)cc1 | nt | -1% | 0% | 1% | 1% | -1%
N#Cc1c(N2CCCC2)nc(N)c2c(N)nc(N3CCCC3)cc12 | 11µM* | 23% | ? | ? | 13% | ?
O=C(c1ccc(N2CCCCC2)c([N+](=O)[O-])c1)N1CCOCC1 | -6% | 8% | 14% | 13% | 0% | -1%
CCc1cc(CNC(=O)C2CCC(=O)N(CCc3cccc(F)c3)C2)on1 (stereo unspecified) | nt | -3% | nt | 0% | 3% | 3%
Nc1ncnc2c1ncn2[C@@H]1O[C@H](COP(=O)(O)O)[C@@H](O)[C@@H]1O | -7%[20.6 µM] | nt | nt | nt | nt | nt
CCOc1ccc(NC(=O)Cn2nnc(-c3ccc(C(N)=O)cc3)n2)cc1S(=O)(=O)N1CCCC1 | nt | -3% | 12% | 13% | 25% | 6.7µM*
Cc1cccc(-c2cnn(-c3ccccc3)c2N)c1 | nt | ? | 17% | 3.5µM* | ? | 6.7µM*
Cc1ccc(CCNC(=O)c2cccc(Nc3nc4ccccc4nc3-n3nc(C)cc3C)c2)cc1 | -2% | nt | nt | nt | nt | -6%
Cn1c(SCC(=O)c2ccccc2)nnc1-c1ccco1 | 14% | 26% | ? | ? | ? | 21µM*
COc1ccc(-c2cc(=O)c3ccccc3[nH]2)cc1 | -7% | 4% | 5% | 0% | 4% | ?
CC(CCc1ccccc1)NC(=O)CCNS(=O)(=O)c1ccccc1C(F)(F)F (stereo unspecified) | nt | 2% | -1% | -1% | -2% | 3%
COc1ccc(C(=O)OCC(=O)c2c[nH]c3ccccc23)c(OC)c1 | nt | nt | 11% | nt | 7% | nt
Cc1ccc(NC(=O)c2ccc(F)cc2)nc1 | nt | -3% | 1% | -2% | -1% | 5%
Cc1ccccc1-c1ccc(C(=O)Nc2cccc(F)c2)o1 | 13% | 6% | ? | 15% | ? | 9.5µM*
CCCC(=O)Nc1ccc2nc(SCC(=O)Nc3ccc(N4CCOCC4)c(Cl)c3)sc2c1 | -10% | 4µM* | 22% | 29% | -12% | 3.8µM*
Cc1ccn2cc(C34CC5CC(CC(C5)C3)C4)nc2c1 | 13% | -1% | 1% | 0% | -3% | 6.7µM*
O=C(OCC(=O)c1ccc(Cl)cc1Cl)c1cnccn1 | nt | -1% | 7% | -2% | 3% | 12µM*
CCOC(=O)c1ccc(NC(=O)N2CCOCC2)cc1 | ? | 23% | 13% | ? | -4% | ?
COc1cccc(C=Nc2ccc3c(c2)OCCO3)c1O | 19% | 7% | ? | -1% | ? | 19µM*
SMILES | SMN2 splice up | NPC1 promoter act | p53 reactivation | Rab9 promoter act | ELG1 genotox | FLuc counter
CCOC(=O)c1oc2ccccc2c1NC(=O)CN1CCN(C)CC1 | -2% | 0% | 0% | -10% | 3% | 10%
Cc1ccc(S(=O)(=O)/N=C(/NC(=S)Nc2ccccc2)c2ccccc2)cc1 | ? | 3.5µM* | ? | 2.8µM* | ? | 4.8µM*
COc1ccc(C(=O)N2CCC3(CCCN(c4ccccc4)C3)CC2)cc1 | -14% | nt | nt | nt | nt | nt
O=C(Nc1ccc(O)cc1)c1ccc(C(=O)c2ccccc2)o1 | 7% | ? | 20% | 20% | 9% | 7.6µM*
CCc1cccc(NC(=O)C2CCC(CNS(=O)(=O)c3ccc(Br)s3)CC2)c1 (stereo unspecified) | 17% | nt | nt | nt | nt | 0%
COc1cccc(CNc2ccc(N3CCCCC3)cc2)c1OC | -5% | ? | ? | 24% | -1% | ?
CCCC(=O)N=C1SC2CS(=O)(=O)CC2N1c1ccc(-c2nc3ccc(C)cc3s2)cc1 (stereo unspecified) | nt | 3.5µM* | ? | 4µM* | 21µM* | 5.4µM*
Cc1cccc(NC(=O)c2ccc(COc3ccc4ccccc4c3)o2)n1 | nt | 14% | ? | 5% | -1% | ?
COc1ccccc1C1CC(c2ccccc2)=NN1C(=S)Nc1ccccc1 (stereo unspecified) | -12% | -6% | 2% | 0% | -2% | -5%
CCCCC(CC)CNC(=O)c1ccc(Cn2c(=O)[nH]c3cc(OC)c(OC)cc3c2=O)cc1 (stereo unspecified) | -6% | nt | nt | nt | nt | 3%
O=C(NC1=NCCS1)c1cc2ccccc2o1 | 4µM* | 0.32µM* | -3% | 0.35µM* | 2.3µM* | 1.2µM*
Cc1ccc2c(COC(=O)c3ccccc3Br)cc(=O)oc2c1 | nt | ? | ? | 3% | 15µM* | 2.7µM*
N=C(N)S/C=C\C(=O)O | -3% | nt | nt | nt | nt | nt
Cc1ccc2c(c1)c(=O)c(C(=O)c1ccccc1)cn2Cc1ccccc1F | -2% | nt | nt | nt | nt | -8%
CC(=O)Nc1ccc(C(=O)OCC(=O)Nc2ccccc2F)cc1 | 6% | -5% | 0% | 13% | 0% | -9%
O=C(Nc1ccc(-c2cn3ccccc3n2)cc1)c1ccc(Cl)cc1 | ? | ? | -2% | 27% | 2% | -18%
O=C(COc1ccc(Cl)cc1Cl)NCc1ccco1 | -8% | 25% | ? | ? | ? | 24µM*
CCc1ccc2nc(N3CCN(C(=O)C(C)(C)C)CC3)sc2c1 | nt | 27% | 3% | 22% | 0% | 15µM*
O=C(c1ccc2c3n(nc2c1)-c1ccc(Cl)cc1CO3)N1CCCCC1 | nt | 2.2µM* | ? | 1.8µM* | ? | 5.4µM*
CCOC(=O)c1cnc(Nc2nc3ccccc3o2)nc1CN1CCN(C)CC1 | 13µM* | 29% | 11% | 2% | ? | -2%
Cc1nnc(SCC(=O)Nc2ccccc2)c2ccccc12 | nt | 22% | ? | 13% | -2% | 17µM*
O=C(CCS(=O)(=O)c1cccs1)NC1CCCCCC1 | 20% | 2.8µM* | 23% | 3.5µM* | ? | 17µM*
O=C(Nc1cccc2c1CCCC2)c1ccco1 | 10% | -1% | 4% | 0% | 2% | -1%
Cc1ccc2nc(SC(C)C(=O)N3CCCCC3)[nH]c2c1 (stereo unspecified) | 21% | 25% | 2% | 12% | 6% | ?
COc1ccccc1CC(=O)Nc1ccc2c(c1)CCC2 | -9% | -4% | 6% | 1% | 4% | ?
CC(OC(=O)c1nn(C(C)C)c(=O)c2ccccc12)C(=O)Nc1ncc(Cl)cc1Cl (stereo unspecified) | -2% | -1% | 1% | 0% | -1% | -1%
COc1ccc(C(=O)Nn2cnc3ccccc3c2=O)c(OC)c1 | 14µM* | 2.2µM* | 12% | 2.5µM* | ? | ?
